We go through nine molecules from PubChem BioAssay (NCI).

SMILES strings stand for the structures. “And” between values parts separate entries of the source, which are not always exact repeats. Identical values can stand only once. The panel holds about 79,000 compounds, 15% with a hit somewhere; the sample as a whole holds those more often. A structure can be active in one record and inactive in another. The source made the active and inactive calls. Rule as the data show it: active = growth inhibition above about 70%; inactive = the rest.

The nature of test [1]: NCI Yeast Anticancer Drug Screen. Data for the rad50 strain (AID 155).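 Also: 0% = growth of vehicle-only cultures of the same strain.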 The conditions noted are these: S. cerevisiae rad50 strain growth inhibition, stronger effect = higher value. Summed up:
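DNA repair mutant yeast, compound exposure, growth read-out; inhibition is taken relative to vehicle.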

Test [2] is described as follows: NCI Yeast Anticancer Drug Screen. Data for the mec2-1 strain (AID 157). The conditions noted are these: S. cerevisiae mec2-1 strain, stronger effect = higher value. Summed up: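 mec2-1 yeast strain, carrying an alteration in DNA damage repair or cell cycle control, was exposed to compounds; growth inhibition was measured relative to vehicle-treated controls.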
Test [3] in a line: NCI Yeast Anticancer Drug Screen. Data for the sgs1 mgt1 strain (AID 161).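 Also: 0% = growth of cultures given vehicle only.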 The conditions noted are these: S. cerevisiae sgs1 mgt1 strain, stronger effect = higher value. Summed up: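 Growth of a repair-deficient yeast mutant was monitored after compound treatment and expressed as inhibition relative to vehicle-treated cultures.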
The nature of test [4]: NCI Yeast Anticancer Drug Screen. Data for the cln2 rad14 strain (AID 165).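 Also: 0% = growth equal to vehicle treated cultures.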 The conditions noted are these: S. cerevisiae cln2 rad14 strain, stronger effect = higher value. In a few lines: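 Yeast carrying cln2 and rad14 alterations (cell cycle control and DNA damage repair) were exposed to compounds. Growth inhibition was measured against vehicle-treated controls.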
The nature of test [5]: NCI Yeast Anticancer Drug Screen. Data for the bub3 strain (AID 167). The conditions noted are these: S. cerevisiae bub3 mutant strain, stronger effect = higher value. Summed up: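 In this screen, a yeast mutant lacking normal mitotic checkpoint function is challenged with compound. Relative growth versus vehicle gives the inhibition value.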
The nature of test [6]: NCI Yeast Anticancer Drug Screen. Data for the mlh1 rad18 strain (AID 175). The conditions noted are these: S. cerevisiae mlh1 rad18 strain growth inhibition, stronger effect = higher value. In a few lines: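 Growth inhibition of the yeast strain was measured after compound exposure and expressed relative to vehicle-treated controls. The strain carries defined defects in DNA damage repair.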

Setting [7] is: at 5.0 µM (retest, dose inferred, filed as 0.5).
Where [8] appears, read: at 50.0 µM (retest, dose inferred, filed as 5.0).

As to `C=CCN(CC=C)CC(C(C)=O)C(c1ccccc1)c1c(O)c2ccccc2oc1=O` (stereo not drawn), the growth inhibition in test [1] (setting [7]) was 32% (inactive); in test [1] (setting [8]), 32% (inactive); in test [1] (at 50.0 µM), 85.3% (active); in test [2] (setting [7]), 28% (inactive); in test [2] (setting [8]) it was 28% (inactive); in test [2] (at 50.0 µM), 74.2% (active). Also, the growth inhibition was 23% (inactive) in test [3] (setting [7]); 23% (inactive) in test [3] (setting [8]); 84.2% (active) in test [3] (at 50.0 µM); 13% (inactive) in test [4] (setting [7]); 13% (inactive) in test [4] (setting [8]); 81.2% (active) in test [4] (at 50.0 µM). The growth inhibition in test [5] (setting [7]) is 27% (inactive); in test [5] (setting [8]), 27% (inactive); in test [5] (at 50.0 µM) it was 78.8% (active); in test [6] (setting [7]), 32% (inactive); in test [6] (setting [8]), 32% (inactive); in test [6] (at 50.0 µM), 80.2% (active).

As for `C=C(CC(=O)O)C(=O)O` (tested in a mixture with another compound), the growth inhibition is -1% (inactive) in test [1] (setting [7]); 0% (inactive) in test [1] (setting [8]); -3.6% (inactive) and 99.4% (active) in test [1] (at 50.0 µM); 8% (inactive) in test [2] (setting [7]); 0% (inactive) in test [2] (setting [8]); 28% (inactive) and 99.5% (active) in test [2] (at 50.0 µM). Further, the growth inhibition is -1% (inactive) in test [3] (setting [7]); -1% (inactive) in test [3] (setting [8]); -21.9% (inactive) and 98.8% (active) in test [3] (at 50.0 µM); 0% (inactive) in test [4] (setting [7]); -2% (inactive) in test [4] (setting [8]); 39% (inactive) and 99.6% (active) in test [4] (at 50.0 µM). For the same molecule, the growth inhibition in test [5] (setting [7]) was -3% (inactive); in test [5] (setting [8]), -4% (inactive); in test [5] (at 50.0 µM) it was -3.25% (inactive) and 99% (active); in test [6] (setting [7]), 0% (inactive); in test [6] (setting [8]) it was -1% (inactive); in test [6] (at 50.0 µM), 18.6% (inactive) and 99.2% (active).

As for `CCOc1c(Br)cc(/C=C/[N+](=O)[O-])cc1OC`, the growth inhibition in test [1] (setting [7]) was 44% (inactive); in test [1] (setting [8]) it was 98% (active); in test [1] (at 50.0 µM), 69.8% (inactive); in test [2] (setting [7]) it was 61% (inactive); in test [2] (setting [8]), 98% (active); in test [2] (at 50.0 µM), 75.5% (active). For the same molecule, the growth inhibition in test [3] (setting [7]) was 32% (inactive); in test [3] (setting [8]), 98% (active); in test [3] (at 50.0 µM), 84% (active); in test [5] (setting [7]), 61% (inactive); in test [5] (setting [8]), 99% (active); in test [5] (at 50.0 µM) it was 79% (active). Moreover, the growth inhibition in test [6] (setting [7]) is 58% (inactive); in test [6] (setting [8]) it was 98% (active); in test [6] (at 50.0 µM), 90.5% (active).

Turning to `c1ccncc1`, the growth inhibition is 17% (inactive) in test [1] (setting [7]); 20% (inactive) in test [1] (setting [8]); -2% (inactive) in test [2] (setting [7]); 7% (inactive) in test [2] (setting [8]); -4% (inactive) in test [3] (setting [7]); 19% (inactive) in test [3] (setting [8]). Besides, the growth inhibition is 0% (inactive) in test [4] (setting [7]); -1% (inactive) in test [4] (setting [8]); -3% (inactive) in test [5] (setting [7]); 6% (inactive) in test [5] (setting [8]); 8% (inactive) in test [6] (setting [7]); 32% (inactive) in test [6] (setting [8]).

Turning to `COc1c(Br)cc(/C=C(/C)[N+](=O)[O-])cc1Br`, the growth inhibition was 23% (inactive) in test [1] (setting [7]); 66% (inactive) in test [1] (setting [8]); 91.3% (active) in test [1] (at 50.0 µM); 43% (inactive) in test [3] (setting [7]); 74% (active) in test [3] (setting [8]); 31.8% (inactive) in test [3] (at 50.0 µM). The growth inhibition is 29% (inactive) in test [4] (setting [7]); 61% (inactive) in test [4] (setting [8]); 71.2% (active) in test [4] (at 50.0 µM); 46% (inactive) in test [5] (setting [7]); 79% (active) in test [5] (setting [8]); 91.8% (active) in test [5] (at 50.0 µM). Besides, the figures for the growth inhibition in test [6] (setting [7]), in test [6] (setting [8]) and in test [6] (at 50.0 µM) were 13% (inactive), 59% (inactive) and 82.3% (active), respectively.

As for `c1cc[c]([Sn]([c]2ccccc2)([c]2ccccc2)[CH]2CCCCC2)cc1`, the growth inhibition was 1% (inactive) in test [1] (setting [7]); 89% (active) in test [1] (setting [8]); 92.7% (active) in test [1] (at 50.0 µM); 7% (inactive) in test [2] (setting [7]); 94% (active) in test [2] (setting [8]); 97.2% (active) in test [2] (at 50.0 µM). The growth inhibition in test [3] (setting [7]) was 20% (inactive); in test [3] (setting [8]) it was 93% (active); in test [3] (at 50.0 µM) it was 97.7% (active); in test [5] (setting [7]), 1% (inactive); in test [5] (setting [8]), 93% (active); in test [5] (at 50.0 µM), 98% (active). Further, the growth inhibition in test [6] (setting [7]) is 19% (inactive); in test [6] (setting [8]) it was 91% (active); in test [6] (at 50.0 µM), 97% (active).

Consider `ClCC[N+]12CC[N+](CCCl)(CC1)C2`, for which the growth inhibition in test [1] (setting [7]) is 59% (inactive); in test [1] (setting [8]), 97% (active); in test [2] (setting [7]), 50% (inactive); in test [2] (setting [8]), 98% (active); in test [3] (setting [7]), 86% (active); in test [3] (setting [8]), 99% (active). Moreover, the growth inhibition in test [4] (setting [7]) was 75% (active); in test [4] (setting [8]), 98% (active); in test [5] (setting [7]) it was 82% (active); in test [5] (setting [8]) it was 98% (active); in test [6] (setting [7]) it was 47% (inactive); in test [6] (setting [8]) it was 97% (active).

In the case of `CCC1CC2C3Cc4ccc(OC)c(O)c4C2(CCN3C)CC1=O` (stereo not drawn), the growth inhibition in test [1] (setting [7]) was 6% (inactive); in test [1] (setting [8]), 3% (inactive); in test [1] (at 50.0 µM), -6.45% (inactive); in test [2] (setting [7]) it was -12% (inactive); in test [2] (setting [8]), -2% (inactive); in test [2] (at 50.0 µM), -6% (inactive). Further, the growth inhibition in test [3] (setting [7]) is 19% (inactive); in test [3] (setting [8]), 9% (inactive); in test [3] (at 50.0 µM) it was -8% (inactive); in test [4] (setting [7]) it was 14% (inactive); in test [4] (setting [8]), 11% (inactive); in test [4] (at 50.0 µM), -5.3% (inactive). For the same molecule, the growth inhibition in test [5] (setting [7]) is 24% (inactive); in test [5] (setting [8]) it was 19% (inactive); in test [5] (at 50.0 µM), -1.25% (inactive); in test [6] (setting [7]), 9% (inactive); in test [6] (setting [8]), 9% (inactive); in test [6] (at 50.0 µM) it was -7.5% (inactive).

Take `c1ccc(-c2ccccn2)nc1`: the growth inhibition in test [1] (setting [7]) was -4% (inactive) and 2% (inactive); in test [1] (setting [8]), 76% (active) and 90% (active); in test [1] (at 50.0 µM) it was 79.8% (active) and 81.1% (active); in test [2] (setting [7]), 0% (inactive) and 1% (inactive); in test [2] (setting [8]), 53% (inactive) and 61% (inactive); in test [2] (at 50.0 µM), 70.9% (active) and 55.6% (inactive). Further, the growth inhibition in test [3] (setting [7]) was 8% (inactive) and -2% (inactive); in test [3] (setting [8]), 74% (active) and 75% (active); in test [3] (at 50.0 µM), 66% (inactive) and 77.8% (active); in test [5] (setting [7]), -23% (inactive) and 0% (inactive); in test [5] (setting [8]) it was 87% (active) and 86% (active); in test [5] (at 50.0 µM) it was 82.5% (active) and 64.2% (inactive). Moreover, the growth inhibition in test [6] (setting [7]) was -3% (inactive) and 2% (inactive); in test [6] (setting [8]), 85% (active) and 84% (active); in test [6] (at 50.0 µM), 68% (inactive) and 75.9% (active).
